Measurements taken from PubChem BioAssay (NCATS).
“And” between values parts separate entries of the source, which are not always exact repeats. Identical values can stand only once. Results filed as inconclusive are left out. A number with no mark means an inactive call. The source made the active and inactive calls. Calls come from the whole dose curve.

Experiments:
[1] = target: Bile acid receptor (Homo sapiens) (UniProt Q96RI1); assay: qHTS assay for small molecule agonists of farnesoid X receptor signaling (AID 588527); conditions: HEK293T FXR-UAS-bla, beta-lactamase ratio, 16 h; activation: hits give high values;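 note: series mostly up to about 77 µM; 0% = vehicle basal and 100% = reference agonist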
Bile acid receptor (Homo sapiens), sequence (Q96RI1 whole entry, looked up): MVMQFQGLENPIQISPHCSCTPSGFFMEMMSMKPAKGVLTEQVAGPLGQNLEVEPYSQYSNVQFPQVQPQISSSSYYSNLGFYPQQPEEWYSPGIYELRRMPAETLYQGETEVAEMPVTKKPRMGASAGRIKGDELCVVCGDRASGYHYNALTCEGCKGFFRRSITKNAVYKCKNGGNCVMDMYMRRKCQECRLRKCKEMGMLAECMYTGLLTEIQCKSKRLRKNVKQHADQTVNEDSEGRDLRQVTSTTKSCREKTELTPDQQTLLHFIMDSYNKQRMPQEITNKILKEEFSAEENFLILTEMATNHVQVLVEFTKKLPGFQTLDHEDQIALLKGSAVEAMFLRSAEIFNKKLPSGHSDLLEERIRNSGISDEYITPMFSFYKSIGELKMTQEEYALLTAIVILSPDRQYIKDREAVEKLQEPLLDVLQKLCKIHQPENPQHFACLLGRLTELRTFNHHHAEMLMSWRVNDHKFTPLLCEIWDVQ
Outline: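 FXR-UAS-bla HEK293T cells (10% dialyzed FBS) preincubated 5-7 h at 37 C, then compounds at up to 92 uM for 16 h at 37 C. CCF4 beta-lactamase read-out after 2 h RT. Normalized to chenodeoxycholic acid (100 uM) and DMSO; Hill fit gave EC50 and efficacy.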

[2] = target: Peroxisome proliferator-activated receptor delta (Homo sapiens) (UniProt Q03181); assay: qHTS assay for small molecule agonists of peroxisome proliferator-activated receptor delta signaling (AID 588534);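 note: 0% = DMSO basal wells and 100% = positive control agonist at 10 µM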
Peroxisome proliferator-activated receptor delta (Homo sapiens), sequence (Q03181 whole entry, looked up): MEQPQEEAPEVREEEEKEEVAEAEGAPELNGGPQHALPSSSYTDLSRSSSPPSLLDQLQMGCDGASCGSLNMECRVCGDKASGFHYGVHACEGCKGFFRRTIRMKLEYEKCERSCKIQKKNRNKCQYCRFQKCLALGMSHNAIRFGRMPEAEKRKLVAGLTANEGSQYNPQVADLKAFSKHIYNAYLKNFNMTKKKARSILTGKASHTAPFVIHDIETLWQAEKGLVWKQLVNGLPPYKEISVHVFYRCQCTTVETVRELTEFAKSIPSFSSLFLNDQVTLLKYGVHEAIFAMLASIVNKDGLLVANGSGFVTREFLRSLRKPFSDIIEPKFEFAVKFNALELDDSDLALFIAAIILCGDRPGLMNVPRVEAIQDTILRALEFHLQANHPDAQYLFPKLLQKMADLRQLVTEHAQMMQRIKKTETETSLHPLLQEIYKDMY
Outline: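 Fluorescence from CCF4 substrate cleavage by beta-lactamase reporter, read 2 hrs at RT, measured agonist activity. Compounds were tested with 18 hrs exposure at 37 C. Concentration-response data fitted to Hill equation.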

| SMILES | activation [1] | outcome [2] |
| --- | --- | --- |
| CC(=O)Nc1ccc(N)cc1 | 1.67% | inactive |
| COc1cc(-c2ccc(N=C=O)c(OC)c2)ccc1N=C=O | 0.158% | inactive |
| CCCCCCCCCCCCCCN | 2.17% | inactive |
| O=c1[nH]c(=O)c2[nH]cnc2[nH]1 | -9.18% | inactive |
| CC(C)OCC1CO1 (stereo not given) | -0.0386% | inactive |
| C[Si](C)(C)O[Si](C)(C)C | -0.871% | inactive |
| C=C(C)C(=O)OCC(C)C | -0.219% | inactive |
| Cc1ccc(N=Nc2c(O)ccc3ccccc23)c(C)c1 | -0.864% | inactive |
| Oc1c(Cl)ccc(Cl)c1Cl | -2.11% | inactive |
| CCNc1nc(NC(C)CC)nc(OC)n1 (stereo not given) | -1.27% | inactive |
| CCCCCCCCCCCO | -0.12% | inactive |
| Nc1cccc2c(=O)[nH][nH]c(=O)c12 | 1.93% | inactive |
| CN(C)CCCCl | -3.17% | inactive |
| CCCCCCOCCOCCO | -1.2% | inactive |
| COC(=O)C1CCC(C(=O)OC)CC1 (stereo not given) | -4.06% | inactive |
| O=c1n(CCO)c(=O)n(CCO)c(=O)n1CCO | 0.713% | inactive |
| C=Cc1ccc(C=C)cc1 | -3.75% | inactive |
| CC1(C)C(=O)N(Br)C(=O)N1Br | 1.27% | inactive |

| SMILES | activation [1] | outcome [2] |
| --- | --- | --- |
| CC(=O)CC(C)C | -0.151% | inactive |
| CCC(O)C(C)(C)C (stereo not given) | 0.367% | inactive |
| CC(=O)OC1CC(C)OC(C)O1 (stereo not given) | -3.17% and -0.0131% | inactive |
| N[C@@H](Cc1ccccc1)C(=O)O | 1.47% | inactive |
| C1COC1 | -2.57% | inactive |
| CCc1cccc(C)c1N(C(=O)CS(=O)(=O)O)[C@@H](C)COC | 1.55% | inactive |
| CC(C)(C)c1cccc(C(C)(C)C)c1O | -3.57% | inactive |
| NN(c1ccccc1)c1ccccc1 | -1.98% | inactive |
| CC(C)(C)c1n[nH]c(=O)n(N)c1=O | 2.05% | inactive |
| CC(C)[C@@H]1CC[C@@H](C)C[C@H]1O | 0.612% | inactive |
| COc1ccc(N)c(C)c1 | -1.77% | inactive |
| C[Si](Cl)(Cl)c1ccccc1 | 0.0023% | inactive |
| CCCCCCCCOC(=O)c1cc(O)c(O)c(O)c1 | 5.29% | inactive |
| OCl | 1.09% | inactive |
| Cc1c(C(=O)O)c(O)cc2c1C(=O)c1c(O)c([C@H]3O[C@H](CO)[C@@H](O)[C@H](O)[C@H]3O)c(O)c(O)c1C2=O | -1.49% | inactive |
| c1ccc(Oc2ccccc2)cc1 | -0.867% | inactive |
| C[Si]1(C)O[Si](C)(C)O[Si](C)(C)O[Si](C)(C)O1 | -3.3% | inactive |
